A selection: hits, their analogues and other compounds. The true share with any hit is near 4%.
RecA splice inh – Mtb RecA intein splicing inhibition; P9WHJ3; cell-free RecA intein splicing, fluorescence; inhibition, % (test concentration not listed); actives 0.75% (n = 290,000); AID 2221; in the data active = inhibition above about 30%; inconclusive = no clear call, values can overlap the other calls;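 also: 0% = vehicle wells and 100% = reference inhibitor control wells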
Mtb UGM inh – Mtb UDP-galactopyranose mutase inhibition. inhibition, % at 10 µM. AID 504406. P9WIQ1. purified UGM, fluorescence polarization probe displacement. actives 0.06% (n = 320,000); in the data active = inhibition above about 10%, passing the limit was not always enough; inconclusive = no clear call, values can overlap the other calls
Mtb FBA inh – Mtb fructose-bisphosphate aldolase inhibition | inhibition, % at 1 µM | actives 2.3% (n = 360,000) | P9WQA3 | purified M. tuberculosis FBA, fluorescence read-out; in the data active = inhibition above about 27%;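 also: 0% = vehicle and 100% = reference inhibitor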
GDH-TPI inh – counter-screen for M. tuberculosis FBA inhibitors: GDH-TPI coupled enzymes; GDH-TPI coupled enzyme counterscreen, NADH absorbance; inhibition, % at 4.8 µM; actives 1.2% (n = 360,000); in the data active = inhibition above about 30%;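 also: 0% = DMSO wells and 100% = wells lacking the enzyme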
Rv3671c inh – inhibits the M. tuberculosis serine protease Rv3671c; AID 2606; inhibition, % at 5.96 µM; actives 0.048% (n = 320,000); in the data active = inhibition above about 38%;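 also: extracellular domain of Rv3671c used as enzyme; 0% = enzyme with DMSO and 100% = no enzyme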
Target sequence (P9WHR9 whole entry, looked up, the tested form may be a part): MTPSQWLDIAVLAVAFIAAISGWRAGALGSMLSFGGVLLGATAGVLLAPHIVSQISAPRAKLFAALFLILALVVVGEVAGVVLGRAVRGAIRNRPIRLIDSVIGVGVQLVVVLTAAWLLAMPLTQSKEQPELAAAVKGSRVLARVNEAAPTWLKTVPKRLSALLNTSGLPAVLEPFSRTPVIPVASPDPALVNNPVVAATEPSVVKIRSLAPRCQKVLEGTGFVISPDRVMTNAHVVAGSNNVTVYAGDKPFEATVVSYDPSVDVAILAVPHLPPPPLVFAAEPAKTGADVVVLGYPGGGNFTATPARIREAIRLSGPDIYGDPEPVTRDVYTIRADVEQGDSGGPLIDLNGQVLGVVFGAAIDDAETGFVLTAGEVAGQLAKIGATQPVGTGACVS
Mtb betalactam – beta-lactam sensitization of Mtb H37Rv; M. tuberculosis H37Rv growth with meropenem, percent inhibition; inhibition, % at 25 µM; actives 0.27% (n = 330,000); call rule not given here;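 also: growth measured after seven days incubation then overnight dye step; 0% = bacteria only wells and 100% = bacteria with antibiotic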
The depositor's hits bear a star; i = inactive; ? = inconclusive; / = not tested or not shown; + = active, no number.

SMILES	RecA splice inh	Mtb UGM inh	Mtb FBA inh	GDH-TPI inh	Rv3671c inh	Mtb betalactam
Cc1ccc(N2C(=O)c3cccc4c(N)ccc(c34)C2=O)c2cccnc12	-10	7	-2	7	-21	3
Cc1occc1-c1nnc(SCC(=O)NC(C)(C)C)n1C(C)c1ccccc1 (centres undefined)	3	1	2	1	-3	1
COc1ccccc1C(=O)OCC#CCSc1nnc(-c2cccc3ccccc23)o1	/	-2	6	7	-13	58
Cc1ccccc1C(=O)/C=C1\NC(=O)CS1	/	2	-2	48*	1	4
N#CC1=C(N)Oc2n[nH]c(-c3cccs3)c2C1c1ccoc1 (centres undefined)	85*	1	-3	17	-8	2
COc1ccc(OC)c2c(C)cc(N3CCCN(C)CC3)nc12	0	-2	31*	-1	3	-2
CCNc1nc(NCC)nc(N/N=C/c2ccc(N(C)C)cc2)n1	/	0	24	38*	-3	-3
CC(=O)Nc1cccc(NC(=O)CSc2nnc(Cc3cccn3C)n2CCc2ccccc2)c1	1	4	0	-4	-19	-6
N/C(CSc1ccccn1)=N\OCc1c(Cl)cccc1Cl	4	-1	-1	2	-6	-4
CC(=O)c1ccc(N2CCN(C(=O)CCCn3c(=S)[nH]c4cc5c(cc4c3=O)OCO5)CC2)cc1	/	-1	0	35*	-7	-5
C=CCC[C@@H](Cc1ccc(F)cc1)C(=O)OC[C@H](C)NC(=O)[C@H](CC=C)CC(=O)N(CCO)Cc1ccccc1	/	2	134*	4	2	2
COC(=O)C1(C)NC(c2cccc(C)c2)C2C(=O)N(c3ccc(F)cc3)C(=O)C21 (centres undefined)	-1	0	5	7	1	-20
O=C(NCc1cccs1)c1cccn2c(=O)c3sccc3nc12	-6	0	6	31*	-3	-1
C=C1CCC2C(C)(C)[C@@H](O)CC[C@@]2(C)[C@@H]1COc1ccc2ccc(=O)oc2c1 (some centres undefined)	4	0	24	15	-31	0
O=C1OC(/C=C/c2ccccc2)=NC/1=C/C=C/c1ccccc1	3	2	0	32*	-4	96
COc1ccc(OC)c(C2C(C(C)=O)=C(O)C(=O)N2c2ccc(F)cc2)c1 (centres undefined)	2	-2	-2	37*	-4	9
COC(=O)c1ccccc1NC(=O)NCc1c(C)nn(C)c1C	-4	1	13	28	3	-6
CC(C)(C)n1nc2c(c1NC(=O)c1cccc(C(F)(F)F)c1)CS(=O)C2 (centres undefined)	-1	1	1	-2	0	-8
C[C@H]1CN([C@@H](C)CO)C(=O)CCCn2nncc2CO[C@@H]1CN(C)C(=O)Cc1ccccc1	/	/	-3	6	/	/
CC1(C(=O)NCc2ccccc2)Cc2c(-c3ccccc3)ccnc2O1 (centres undefined)	/	/	2	4	/	/
CCN(CC)CCCNc1cc(C(F)(F)F)c(C#N)c2nc3ccccc3n12	i	2	14	-4	0	8
C=CC[C@@H](CC(=O)NCCO)C(=O)N[C@@H](C)COC(=O)[C@H](CC=C)CC(=O)OC(C)(C)C	/	/	-1	-2	1	0
Cc1ccc(NC(=O)C(=O)NCc2ccc(/C=N/NC(=O)c3c(C)nc4ccccn34)o2)cc1	3	-4	-2	42*	-3	?
CC1Cc2nc(SCC(=O)NCc3ccccc3)n(Cc3ccccc3)c(=O)c2S1 (centres undefined)	6	0	2	34*	-6	7
COC(=O)c1ccc(Nc2cc(C)nc3ccccc23)cc1	1	-4	6	42*	9	1
SMILES	RecA splice inh	Mtb UGM inh	Mtb FBA inh	GDH-TPI inh	Rv3671c inh	Mtb betalactam
CC1(C)CC(NC(=O)c2coc(=O)c(Br)c2)CC(C)(C)N1	-1	0	60*	26	3	-9
Cc1ccc2c(c1)nnn2C1CCN(S(=O)(=O)c2ccc(C(=O)N3C(C)CCCC3C)cc2)CC1 (centres undefined)	1	0	0	-11	-5	36
COc1ccc(-c2cc3ccc(OC(C)C(=O)O)cc3oc2=O)cc1 (centres undefined)	-199	1	+	16	/	-1
COc1ccc(CCNC(=O)c2cc3c(=O)n4cccc(C)c4nc3n(CCCN3CCOCC3)c2=N)cc1	-3	-1	18	-6	-2	7
N/C(=N\N=C/c1ccc(-c2ccc(O)c(C(=O)O)c2)o1)N[N+](=O)[O-]	-2	0	4	58*	-1	0
O=C1c2ccccc2C(=O)C12OC2c1cccc2ccccc12 (centres undefined)	7	-1	-4	8	-112	5
CC(NC(=O)c1ccco1)C12CC3CC(CC(C3)C1)C2 (centres undefined)	/	-2	0	3	-6	5
COc1cc(/C=N\NC(=O)c2sc(N)nc2C)cc(OC)c1OC	-3	-1	-9	41*	3	39
Cc1ccc(N2C(=O)C3CCCN3C2=S)cc1Cl (centres undefined)	-1	2	152*	-3	-6	1
COc1ccc(-c2nc(C#N)c(NCC3CCCO3)o2)cc1 (centres undefined)	/	1	177*	16	10	-7
O=C(COC(=O)c1ccccc1O)NCCC1=CCCCC1	-2	-1	-1	0	-1	1
N#C/C(=C\c1cccn1S(=O)(=O)c1ccccc1)S(=O)(=O)c1ccc(F)cc1	/	/	-3	8	/	/
Cc1cc(C#N)c(C)c(SCc2[nH]nc3c2C(c2ccccc2)C(C#N)=C(N)O3)n1 (centres undefined)	25	0	-1	6	1	-8
CCc1ccc(N=C2NC(=O)/C(=C/c3ccc(OCC(=O)O)cc3)S2)cc1	10	-2	-2	40*	-1	-4
CN1C2CCC1/C(=C/c1ccccn1)C(=O)/C2=C\c1ccccn1	/	0	-3	46*	0	99
O=C(/C=C/c1cccs1)Nc1ccncc1	-1	0	-2	36*	-5	2
Nc1c(C(=O)N2CCOCC2)oc2ccccc12	-2	1	2	13	4	-1
CCOC(=O)C1CCN(c2nc3cc(OC)ccc3cc2C#N)CC1	-3	0	24	4	-5	98
O=C(NC(=S)Nn1cnnc1)c1ccccc1Cl	-2	13*	-3	-1	5	2
CCOC(=O)CSc1n[nH]c(NC(=O)c2cccc(C(F)(F)F)c2)n1	50*	2	2	-2	1	2
Cc1cccc(N=Cc2ccccc2O)c1C	/	/	-1	5	/	/
COC(=O)Cc1c(C)c2c(OCc3nn[nH]n3)cc(C)cc2oc1=O	-1	-1	172*	24	0	-3
CCOC(=O)c1nn(-c2ccccc2)c(=O)c2c(NC(C)=O)scc12	-6	-4	2	-3	-3	-2
